Compounds without any hit were thinned out: in the full panel of roughly 83,000, 20% have a hit.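 Step 1: grow cells in 96-well plates. Step 2: add test compound at a single concentration. Step 3: incubate 48 h. Step 4: record percent growth.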 The source made the active and inactive calls. Rule for the calls: active = growth percent below 10; inactive = the rest.
Each compound was assayed on SK-MEL-5 melanoma (assay: NCI-60 one-dose screen, 48 h (100 = growth as untreated, 0 = no growth, -100 = all killed)). Details: 10 µM unless noted.

SMILES | growth
CC(c1ccc(-n2cccn2)cc1)c1cnc(N2CCc3ccc(C(N)=O)cc3C2)s1 (configuration not stated) | 18.8% (inactive)
COc1cc2c(cc1OC)-c1ccc3cc4c(cc3c1N(CCCN1CCCCC1)C2)OCO4 | 44.9% (inactive)
C[C@@H](C[C@H](CCOCc1cccnc1)c1ccccc1)c1cc2ccccc2o1 | 98.4% (inactive)
N#Cc1c(N)n2c(nc1=Nc1ccc([N+](=O)[O-])cc1)sc1cc(Cl)ccc12 | 73% (inactive)
C=C1C(=O)O[C@H]2[C@H]1CC/C(C(=O)NCCCCCCCCNC(=O)/C1=C/CC[C@@]3(C)O[C@H]3[C@H]3OC(=O)C(=C)[C@@H]3CC1)=C\CC[C@@]1(C)O[C@@H]21 | 98.3% (inactive)
O=C(NCCOCCOCCOCCNC(=O)c1cc2c(o1)C(=O)c1ccccc1C2=O)NC12CC3CC(CC(C3)C1)C2 | -97.7% (active)
CCOc1ccc2nc(-c3cccc(OCC(=O)NC(C)C)c3)nc(Nc3ccc(-c4cn[nH]c4)cc3)c2c1 | -81.1% (active)
CSc1ncc(C)c(Nc2ccc(Cl)cc2)n1 | 110% (inactive)
O=C1CCC(N2C(=O)c3cccc(NCCCC4CCN(CCNC(=O)c5cc6c(o5)C(=O)c5ccccc5C6=O)CC4)c3C2=O)C(=O)N1 (configuration not stated) | -99.4% (active)
CCOC(=O)C1C(=O)C=C(c2cnccn2)CC1c1ccc(OC)c(OC)c1 (configuration not stated) | 103% (inactive)
OC(CBr)c1ccnc2ccccc12 (configuration not stated) | 106% (inactive)
O=C1N(c2ccccc2)C(=S)N[C@]12[C@H](c1ccccc1)C1CCCN1[C@]21C(=O)NC2C=CC(Cl)=C[C@H]21 (some centres not stated) | 93.1% (inactive)

Reference: PubChem BioAssay (NCI)
